Out of some 1,200 compounds screened, about 840 (70%) were called active. No rule for the calls is given here. So high a share suggests a set chosen from earlier hits. A selection follows. Measured potencies and affinities stand elsewhere.
Assay: compounds inducing NF-kB luciferase expression – cell-based, SH-SY5Y, dose response (AID 1241)
Conditions: SH-SY5Y NF-kB promoter luciferase reporter; series mostly up to 30 µM; fold induction over control: at the top concentration

Fold induction over control, inactive:
C(=C\c1nc(-c2ccccc2)no1)/c1ccccc1 14.1
CNc1oc(/C=C/c2ccccc2)nc1C#N 8.72
CCc1ccc(-c2nn(-c3ccccc3)cc2CSC(=N)N)cc1 5.16 [at 7.5 µM]
O=C(Nc1ccc2c(c1)OCCO2)c1cccs1 9.77
Cc1cccc(-c2noc(-c3ccc(Cl)cc3[N+](=O)[O-])n2)c1 13.6
Cc1ccccc1-c1noc(-c2ccccc2F)n1 12.3
COc1ccc(-c2cc(=O)c3cc(C)ccc3[nH]2)cc1 7.13
CCOC(=O)c1sc(-c2ccc(OC)cc2)cc1N 15.4
Nc1nc(-c2ccc3c(c2)CCCC3)cs1 13.8
N#CC(=C1CCCC1)c1nc(-c2ccccc2)cs1 9.56
O=c1oc2cc(Br)ccc2n1CSC1=NCCS1 9.98
CCCCOC(=O)Nc1ccc2c(C)cc(=O)oc2c1 9.2
O=C(Nc1ccc(Cl)cc1)c1ccc(Br)cc1F 12.2
Cc1ccc(C(=O)Nc2ccc3c(c2)nc2n3CCSC2)cc1 10.4
CN1C(=O)/C(=C\C=C2/CCCN2C)N(C)C1=S 2.4
Nc1nonc1-c1noc(COc2ccccc2Cl)n1 15.9
COc1ccc(C(=O)NNC(=S)Nc2ccccc2)cc1 10.9
Cc1cccc(Nc2nc3c(s2)CCCC3)c1 11.4
COc1ccccc1CNc1ccc(CNc2ncn[nH]2)cc1 1.24
Oc1ccccc1CNc1ccc(Br)cn1 6.26
O=C(NCCCN1CCOCC1)c1cc(-c2cccs2)on1 8.03
O=C(NCCCn1ccnc1)c1cc(-c2ccccc2)on1 12.3
Cc1csc2nc(CSc3ccc(Cl)cc3)cn12 10.2
O=C(Cc1cn2ccsc2n1)OCc1ccccc1 2.43
CCOc1cccc2cc(-c3csc(NC(=O)CCC(=O)NCCCN4CCC(C)CC4)n3)c(=O)oc12 13.6
Cc1ccc(Nc2ncnc3c2oc2ccccc23)cc1 8.79
Cc1ccc(N2C(=O)C(NC(=O)c3ccccc3)(C(F)(F)F)C3=C2CC(C)(C)CC3=O)cc1 (centres undefined) 1
COCCn1nnnc1C(CC(C)C)N1CCN(c2cccc(OC)c2)CC1 (centres undefined) 1.05
CC(C)(C)NC(=O)C[n+]1ccc(C(N)=O)cc1 1.06
O=C(NCC1CCCO1)c1cc(-c2ccccc2)on1 (centres undefined) 15.9
COc1ccc2c(c1)CCc1c(C(=O)NCC(C)C)noc1-2 10.1
CC(/C=N/NC(=O)c1cccs1)=C\c1ccco1 9.89
Cc1ccc(N=C/C(C(=O)C(F)(F)F)=C(\O)c2ccco2)cc1Cl 9.74
C/C(=N\NC(=O)c1ccoc1C)c1cccnc1 1.54
CC(=O)CSc1ncnc2c1cnn2-c1ccccc1 9.44
O=[N+]([O-])c1ccc(F)cc1OCc1nc(-c2cccs2)no1 7.67
Cc1ccccc1-c1nnc(SCc2ccccc2F)o1 12.6
CCCn1c(/C=C/c2ccccc2)nc2ccccc21 8.61
CCCCCNc1nc(-c2ccccc2)cs1 14.6
COc1ccc(-c2csc(-c3ccc(C(=O)O)cc3)n2)cc1 11.9
CC1=C/C(=N\OS(=O)(=O)c2ccccc2)C(C(C)C)=CC1=O 0.91
CCOc1ccc2ccccc2c1CNCCN1CCOCC1 1.11
COc1ccccc1-c1noc(-c2ccccc2)n1 8.4
CC(=O)Nc1ccc(-c2cn3cc(C)ccc3n2)cc1 8.51
CCOc1ccc(/C=N/n2c(SC)nnc2-c2ccccc2)cc1OCC 1.09
CC(=O)Oc1ccc(/C=N/NC(=S)Nc2ccccc2)cc1 13.1
O=C(Cc1ccccc1F)Nc1ccc(SC(F)F)cc1 8.46
O=C(NC(=S)Nc1cccc(-c2ccc(CO)o2)c1)c1cccs1 1.54
Cc1nc(NC(=O)c2cccs2)ccc1Br 10.9
Cc1ccc(C(=O)Nc2ccc3nc(C)sc3c2)s1 9.29
COC(=O)c1ccc2nc(NC(=O)C(C)C)sc2c1 14.7
CC1Cc2ccccc2N1C(=O)/C=C/c1cccc(F)c1 (centres undefined) 10.3
CN(C)CCCN(C(=O)/C=C/c1cccs1)c1nc2c(F)cccc2s1 19.1 [at 15 µM]
CN1C(=O)/C(=C/C=C2\SCCN2C)N(C)C1=S 8.39
O=C(/C=C/Sc1ccccc1)c1ccccc1 9.32
C=C(C(=O)c1ccccc1)C(C)C(=C)C(=O)c1ccccc1 7.83 [at 15 µM]
O=C(/C(C=Nc1ccc(Br)cc1)=C(/O)c1ccco1)C(F)(F)F 13.4
O=C(N/N=C\c1ccc(Oc2ccccc2)cc1)c1csnn1 8.95
Cc1cccc(/C(N)=N/OC(=O)c2ccco2)c1 12
O=C1/C(=C/c2cccs2)CCC1C1CCCC1 (centres undefined) 9.35
O=C(c1ccccc1)c1nnc(-c2ccccc2F)o1 12.5
CC1=CC(c2ccccc2)=Nc2ccc(C)cc2N1 5.67
CCOc1ccc(-c2nc3ccccc3c(=O)o2)cc1 11.2
CN1CCN(Cc2nc3ccccc3c(=O)n2Cc2nc(-c3ccc4ccccc4c3)cs2)CC1 2.07
COc1ccc(C2=NN(C(C#N)c3ccc(OC)cc3)C(c3ccccc3)C2)cc1 (centres undefined) 1.84
CCSc1ncc(/C=N/Nc2ccc(Cl)cc2)n1C 9.97
CCOC(=O)c1[nH]c2c(c1C)C(=O)CC(c1ccco1)C2 (centres undefined) 2.32
O=C(O)CCCNC(=O)Nc1ccccc1 1.06
CCCC(O)(CCC)C(=O)NN(C(=O)CCl)c1ccccc1 1.74
CC(C)c1cc(C(=O)Nc2cc(Cl)ccc2O)no1 8.04
O=c1[nH][nH]cc1C=Nc1ccccc1O 3.08
O=c1oc2cc(Cl)ccc2n1CSc1nc2ccccc2s1 11.7
CN1CCN(Cc2cc(Cl)c3cccnc3c2OC(=O)c2cccs2)CC1 11.5 [at 15 µM]
COCCNC(=O)c1cc(-c2cccs2)on1 11
CCOC(=O)CC(=O)CSc1nc2ccc(C)cc2cc1C#N 5.09
COC(=O)CSc1nc2ccc(C)cc2cc1C#N 13.8 [at 7.5 µM]
O=c1[nH]c(=O)n([C@H]2C[C@H](O)[C@@H](CO)O2)cc1C(F)(F)F 1.13
Cc1c(NC(=O)CSc2cccc3cccnc23)c(=O)n(-c2ccccc2)n1C 5.68 [at 15 µM]
COc1cc(C(Nc2ccccn2)c2ccc3ccc(C)nc3c2O)cc(OC)c1O (centres undefined) 0.2
CCOC(=O)C(C)On1c(-c2ccc(Cl)cc2)nc2ccc([N+](=O)[O-])cc21 (centres undefined) 1.48
Cc1ccc(COn2c(-c3ccc(Cl)cc3)nc3ccc([N+](=O)[O-])cc32)cc1 8.36
CCN1CCCc2cc(CN(CCN3CCOCC3)C(=S)Nc3cccc(Cl)c3)ccc21 0.89
CCc1nc(Sc2nnnn2-c2ccccc2)c2c3c(sc2n1)CCCC3 6.97 [at 15 µM]
CCC/C=N/Nc1nc2ccccc2s1 8.91
COc1ccc(C(=O)c2oc3ccc(OC)cc3c2N)cc1 9.59
CCCNC(=O)c1cc(-c2ccc(OC)cc2)on1 13
O=c1cc(-c2ccc3c(c2)OCCO3)oc2ccc(Cl)cc12 10.2 [at 3.75 µM]
N/C(=N\OC(=O)COc1ccc(Cl)cc1Cl)c1ccncc1 7.15
COc1cccc(-c2nc3ccccc3s2)c1O 12.9 [at 15 µM]
Brc1ccc(-c2nc3ccccc3s2)s1 12.4
Cc1ccc2[nH]c(-c3ccccc3)cc(=O)c2c1 12.2
Cc1ccc(-c2cc(=O)c3cc(C)ccc3[nH]2)cc1 11 [at 15 µM]
Clc1ccc2nc3c4ccccc4cnn3c2c1 11.6 [at 15 µM]
C/C(N)=C(/C#N)C(=O)CSc1nnc(-c2ccccc2Br)o1 11.6 [at 7.5 µM]
CCOC(=O)/C(=C\c1ccc(OC(F)F)cc1)C1=Nn2c(nnc2-c2ccc(Cl)cc2)SC1 5.95 [at 7.5 µM]
CC(OC(=O)CCc1nc2ccccc2c(=O)[nH]1)C(=O)c1ccc(C(C)(C)C)cc1 (centres undefined) 2.93
CCCOC(=O)c1ccc(NC(=O)CC(C)(C)C)cc1 8.07
COc1ccc(-c2cc(-c3ccccc3)c(C#N)c(S(C)(=O)=O)n2)cc1 4.91 [at 15 µM]
CC1=CN2C(=N)/C(=C/c3ccco3)C(=O)N=C2S1 9.51
Cc1cc(NC2CCCCC2)n2c(n1)nc1ccccc12 1.3
Cc1cccc(-c2c(O)cc(=O)[nH]c2Cl)c1 0.97
CC(C)Oc1ccc2c(=O)c(-c3ccccc3)coc2c1 12.8
CCOc1cc(/C=C2/NC(=O)N(Cc3ccccc3F)C2=O)ccc1O 1.35
Cc1cc(C)nc(Sc2nc(C)nc3c2oc2ccccc23)n1 6.8
COC(=O)C1C(=O)/C(=C/N(C)C)C(=O)CC1(C)C (centres undefined) 1.08
Clc1ccc(-c2cc(CSc3ccccc3)on2)cc1 9.85
O=C(NCCN1CCOCC1)c1cc(-c2cccs2)on1 8.73
O=C1N/C(=C/c2ccc(N3CCOCC3)o2)C(=O)N1c1ccccc1 1.59
CCOc1ccc(C2=NNC(c3cccs3)=Nc3ccc(OC)cc32)cc1 0.8
COc1ccc(/C=N/n2c(-c3cccs3)n[nH]c2=S)cc1 2.22
COc1ccc(/C=N/NC(=O)COc2ccccc2-c2ccccc2)cc1 3
COc1ccc(/C=N/Nc2ccc([N+](=O)[O-])cc2S(=O)(=O)N2CCN(C)CC2)cc1 1.22
CNC(=S)N/N=C(\C)c1ccc(N2CCOCC2)cc1 1.55
COC(=O)N/N=C(/c1ccccc1)C1CCCCC1 1.01
O=c1c2c(nc3cc(-c4cccc(Cl)c4)[nH]n13)CCC2 11.5
O=C(Nc1ccc2ccccc2c1)c1cnccn1 10.2
c1ccc(Nc2nc3ccccc3o2)cc1 12.6
NC(N)=N/N=C/c1ccc(OCc2ccc(Cl)cc2)cc1 5.51 [at 7.5 µM]
Cn1cccc1/C=C1\Cc2ccccc2C1=O 10.4
COc1ccc(C(=O)/C=C/c2cccs2)c(OC(=O)c2cccc([N+](=O)[O-])c2)c1 11.9
COc1ccc(/C=C\c2nc(=O)c3ccccc3o2)cc1 15.8 [at 7.5 µM]
Cc1nc(SCc2ccc(Cl)cc2)ncc1C(=O)O 1.29
CC(=O)Nc1cc2nn(-c3ccccc3)nc2cc1Cl 12.6 [at 7.5 µM]
CC(C)CC(=O)Nc1ccc2c(c1)oc1ccccc12 11.7

Source: PubChem BioAssay AID1241 (SRMLSC, 2008)
